According to the antibiotic and cytotoxicity screens of Wong et al. (2023):
In all, about 39,000 compounds went through this assay and about 3,300 (8.5%) were called active. For the sample, actives were picked, then their nearest neighbours and some compounds at random.

System: HepG2
Assay: cytotoxicity call (relative viability < 0.9)
Settings: 10 µM

Row | SMILES | cytotoxicity call
1 | Cc1noc(C)c1S(=O)(=O)Nc1ccc2c(c1)C(=O)N([C@@H](C)CO)C[C@H](C)[C@@H](CN(C)C(=O)Nc1ccc(C(F)(F)F)cc1)OCCCC[C@H](C)O2 | active
2 | CC=CCC(C)C(O)C1C(=O)NC(CC)C(=O)N(C)CC(=O)N(C)C(CC(C)C)C(=O)NC(C(C)C)C(=O)N(C)C(CC(C)C)C(=O)NC(C)C(=O)NC(C)C(=O)N(C)C(CC(C)C)C(=O)N(C)C(CC(C)C)C(=O)N(C)C(C(C)C)C(=O)N1C (stereo unspecified) | active
3 | CCS(=O)(=O)N1CC[C@]2(CC1)CN([C@@H](CO)c1[nH]c3cc(ccc3c12)OC)C(=O)c1ccc(cc1)F | inactive
4 | O=C(Nc1nccs1)[C@H]1[C@H](CO)[C@H]2Cn3c(cccc3=O)[C@@H]1N2C(=O)C1CC1 | inactive
5 | C[C@H]1CN([C@@H](C)CO)C(=O)c2cccc(NC(=O)Nc3ccc4c(c3)OCO4)c2O[C@@H]1CN(C)Cc1ccc(C(F)(F)F)cc1 | inactive
6 | CCS(=O)(=O)N1C[C@]2(C1)CN([C@H](CO)c1c2c2ccc(cc2n1C)OC)S(=O)(=O)c1ccccc1 | inactive
7 | COC(=O)[C@@]12CCC(C)(C)C[C@@H]1[C@@H]1C(=O)C=C3[C@]4(C)C=C(C#N)C(=O)C(C)(C)[C@H]4CC[C@]3(C)[C@@]1(C)CC2 | active
8 | C[C@H](CO)N1C[C@H](C)[C@H](CN(C)Cc2ccc(C(F)(F)F)cc2)OCCCC[C@H](C)Oc2ccc(NS(=O)(=O)c3ccc(Cl)cc3)cc2C1=O | active
9 | C[C@@H]1CCCCO[C@@H](CN(C)C(=O)Nc2ccccc2)[C@H](C)CN([C@H](C)CO)C(=O)c2cc(NC(=O)NC3CCCCC3)ccc2O1 | inactive
10 | COc1ccc(NC(=O)Nc2ccc3c(c2)CC(=O)N([C@@H](C)CO)C[C@H](C)[C@@H](CN(C)Cc2ccc(C(=O)Nc4ccccc4N)cc2)O3)cc1 | inactive
11 | CCOC(=O)[C@H](Cc1c[nH]c2ccccc12)NC(=O)Cn1cc(C(=O)NO)nn1 | inactive
12 | Cc1noc(C)c1NC(=O)N(C)C[C@H]1OCCCC[C@@H](C)Oc2ccc(NC(=O)CCC(F)(F)F)cc2C(=O)N([C@H](C)CO)C[C@@H]1C | inactive
13 | C=CCC[C@@H](Cc1ccc(F)cc1)C(=O)O[C@H](CNC(=O)[C@H](CC=C)CC(=O)N(CCO)Cc1ccccc1)c1ccccc1 | inactive
14 | NC[C@H]1OB(O)c2c(OCCCO)cccc21 | inactive
15 | C[C@H]1CN([C@@H](C)CO)C(=O)Cc2cc(NC(=O)Nc3ccc(F)cc3)ccc2O[C@@H]1CN(C)Cc1ccc(C(F)(F)F)cc1 | inactive
16 | CC(C)(C)NC(=O)[C@@H]1CN(Cc2cccnc2)CCN1C[C@@H](O)C[C@@H](Cc1ccccc1)C(=O)N[C@H]1c2ccccc2C[C@H]1O | inactive
17 | C=CCNC1=C2C[C@@H](C)C[C@H](OC)[C@H](O)[C@@H](C)/C=C(\C)[C@H](OC(N)=O)[C@@H](OC)/C=C\C=C(/C)C(=O)NC(=CC1=O)C2=O | active
18 | COCC(=O)N[C@@H]1C=C[C@H](CC(=O)N2CCCCC2)O[C@@H]1CO | inactive
19 | C[C@H]1CCCCO[C@@H](CN(C)Cc2ccncc2)[C@@H](C)CN([C@@H](C)CO)C(=O)c2cc(NC(=O)Nc3ccc(C(F)(F)F)cc3)ccc2O1 | inactive
20 | O=C(C[C@H]1C=C[C@H](NC(=O)C2CC2)[C@@H](CO)O1)NCCCN1CCOCC1 | inactive
21 | C[C@@H]1CN([C@@H](C)CO)C(=O)c2cc(NC(=O)Cn3cnnn3)ccc2O[C@H]1CN(C)Cc1ccc2c(c1)OCO2 | inactive

Row | SMILES | cytotoxicity call
22 | CC(CCC(=O)NCC(=O)O)C1CCC2C3C(O)CC4CC(O)CCC4(C)C3CC(O)C12C (stereo unspecified) | inactive
23 | CCCCCCNC(=O)n1cc(F)c(=O)[nH]c1=O | active
24 | Cc1ccc(S(=O)(=O)N(C)C[C@H]2OCCCC[C@H](C)Oc3ccc(NS(=O)(=O)c4ccc(F)cc4)cc3C(=O)N([C@@H](C)CO)C[C@H]2C)cc1 | inactive
25 | C[C@@H]1CN([C@@H](C)CO)C(=O)c2cccc(NC(=O)NC3CCCCC3)c2O[C@@H]1CN(C)Cc1ccc(Oc2ccccc2)cc1 | inactive
26 | C=CCOC(=O)[C@H]1[C@@H]2C(=O)O[C@@H](c3ccccc3)[C@@H](c3ccccc3)N2[C@@H](c2ccc(OCCOC(=O)[C@@H]3C[C@@H]4C(=O)NCC(=O)N4[C@@H]3c3cccc(OCCO)c3)cc2)[C@]12C(=O)Nc1ccc(I)cc12 | inactive
27 | C[C@@H]1CN([C@H](C)CO)C(=O)Cc2cc(NC(=O)Nc3ccc(C(F)(F)F)cc3)ccc2O[C@H]1CN(C)C(=O)Nc1ccc(F)cc1 | inactive
28 | COc1cccc(O)c1O | active
29 | C[C@]12C(=O)N(CCC(=O)O)C(=O)[C@H]1[C@@H]1C=C[C@@H]2C1 | inactive
30 | C[C@@H]1CN([C@H](C)CO)C(=O)c2cc(NC(=O)Nc3ccc(F)cc3)ccc2O[C@@H](C)CCCCO[C@@H]1CN(C)Cc1ccc(C(F)(F)F)cc1 | inactive
31 | C[C@H]1CN([C@@H](C)CO)C(=O)c2cccc(NC(=O)c3cnccn3)c2O[C@@H]1CN(C)S(=O)(=O)c1ccccc1 | inactive
32 | COc1ccc(S(=O)(=O)Nc2ccc3c(c2)C(=O)N([C@H](C)CO)C[C@H](C)[C@H](CN(C)Cc2ccc(C(F)(F)F)cc2)OCCCC[C@@H](C)O3)cc1 | active
33 | COC1CC(OC2C(C)=CCC3CC(CC4(CCC(C)C(C5CCCCC5)O4)O3)OC(=O)C3C=C(C)C(=NO)C4OCC(=CC=CC2C)C34O)OC(C)C1O (stereo unspecified) | active
34 | COCCNC(=O)C[C@H]1C[C@@H]2c3cc(NC(=O)Nc4ccc(C(F)(F)F)cc4)ccc3O[C@@H]2[C@H](CO)O1 | inactive
35 | CNC(=O)C(=O)NCCc1c[nH]c2ccccc12 | inactive
36 | Cc1ccc(S(=O)(=O)N2C[C@@H](O)COC[C@H]3O[C@H](CC(=O)NCc4ccc(C(F)(F)F)cc4)CC[C@@H]32)cc1 | inactive
37 | CCCNC(=O)N1C[C@H](O)COC[C@@H]2O[C@@H](CC(=O)N3CCOCC3)CC[C@H]21 | inactive
38 | COc1cc(-c2ccc(NN=C3C=Cc4c(S(=O)(=O)O)cc(S(=O)(=O)O)c(N)c4C3=O)c(OC)c2)ccc1NN=C1C=Cc2c(S(=O)(=O)O)cc(S(=O)(=O)O)c(N)c2C1=O | active
39 | COc1ccc(COCC23Oc4ccccc4[C@H]([C@H]2CO)n2c(c4c(c(C(C)=O)c2=O)C(=O)N(C)C4=O)N3C)cc1 | inactive
40 | C[N+](C)(CCOc1ccccc1)Cc1ccccc1.O=C(O)c1cc2ccccc2c(Br)c1O | inactive
41 | O=C(COc1ccc(S(=O)(=O)N2CCOCC2)cc1)N1CCOCC1 | inactive
